This is an account of results in PubChem BioAssay (NCI).

About 83,000 compounds went through this panel and 20% of them were active in at least one assay; those are over-represented in the sample as a whole.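 Note: values are percent growth. 100 is the growth of untreated cells, values between 100 and 0 indicate rising inhibition; between -100 and 0 indicates cell death.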 Unmarked numbers belong to inactive results. Active and inactive are the calls of the source. The calls were made as follows: active = growth percent below 10; inactive = the rest.

One test has as its system 786-0 renal. Kind of test: NCI-60 one-dose screen, 48 h (100 = growth as untreated, 0 = no growth, -100 = all killed). The note with it: 10 µM.
On to `O=C1CC(=O)N(C(=O)c2nn(-c3ccc(Cl)cc3)cc2O)N1`, for which the growth is 50.7%.
As to `COc1ccc2c(c1)C(=O)/C(=C/c1ncc([N+](=O)[O-])n1C)O2`, the growth was -26.3% (active).
Regarding `S=C1N(c2ccccc2)CN(C2CCCCC2)CN1c1ccccc1`, the growth is 100%.
On the same count and under the same terms, the result for `COc1cc2cc(Oc3ccc(NC(=O)c4ccc(Cl)c(C(F)(F)F)c4)cc3)c(C)nc2cc1OC` reads 32.2%; that for `O=C(N/N=C/c1c(Cl)cccc1Cl)c1ccccc1Nc1cccc(C(F)(F)F)c1`, 102%.
On the same count and under the same terms, under `O=C1/C(=C/c2ccc([N+](=O)[O-])s2)Oc2cc(Cl)ccc21` stands 14.3%; under `N#Cc1cnn(C(=O)c2nn(-c3ccc(Cl)cc3)cc2O)c1N`, 17.3%; under `O=C(CCC(C(=O)c1ccccc1)c1ccccc1)c1ccccc1` (stereo unspecified), 82.7%.
Consider `O=C1c2c(c(=O)[nH]c3ccccc23)CCN1Cc1ccccc1`, for which the growth was 99.8%.
Turning to `COc1cc(-c2ccc(N=Nc3ccc4c(S(=O)(=O)O)ccc(N)c4c3O)c(OC)c2)ccc1N=Nc1ccc2c(S(=O)(=O)O)ccc(N)c2c1O`, the growth was 120%.
On the same count and under the same terms, under `c1ccc(/C(=N\Nc2ccc3ccccc3n2)c2ccccn2)cc1` stands -35.9% (active); under `COc1ccc(C2CC(c3cc(OC)c(OC)c(OC)c3)=NN2)cc1` (stereo unspecified), 92.1%.
On the same count and under the same terms, under `CSc1nc2c(c(=O)n1C)CN(Cc1ccccc1)C(=O)CN2` stands 91.9%; under `COc1ccc(C(=O)c2cc3c(OC)c(OC)c(OC)cc3[nH]2)cc1`, 73.2%.
On to `COc1cc2c(Nc3ccc(-c4ccc(N)cc4)cc3)ncnc2c(OC)c1OC`, for which the growth was 48%.
The same measure, in the same setting: under `COc1ccc(N(C)c2ncnc3occ(C)c23)cc1` stands 17.8%; under `COc1ccc2c(c1)C(=O)/C(=C/c1ccc([N+](=O)[O-])o1)O2`, -71% (active).
Still for that read-out and setting: under `COc1ccc(/C=C2\CCCC3C2=Nc2ccccc2NC3c2ccc(OC)cc2)cc1` (stereo unspecified) stands 101%; under `NC1=NC(c2ccccc2)C2=C(N1)/C(=C/c1ccccc1)CCC2` (stereo unspecified), 101%; under `Cc1c2c(nn1C(=O)c1nn(-c3ccc(Cl)cc3)cc1O)-c1ccccc1CC2`, 21.1%.
In the case of `COc1nc2c(c(=O)n1C)CN(c1ccccc1)C(=O)C(C)N2` (stereo unspecified), the growth was 97.5%.
The same measure, in the same setting: under `COc1cccc2ccc(CC(O)(c3ccccc3)c3ccccc3)nc12` stands 96.7%.
For the molecule `CC(=O)Nc1ccc(S(=O)(=O)N/N=C(\C)c2ccc(C)cc2C)cc1`, the growth is 105%.
Same read-out and setting: under `CC(=O)C1N=NCC1c1ccccc1` (stereo unspecified) stands 110%; under `CS(=O)(=O)c1nccc(-c2c(-c3cccc(OCc4ccc(F)cc4)c3)nc3sccn23)n1`, 79.5%; under `Cc1ccc(NC(=S)NNC(=S)Nc2ccc(C)cc2)cc1`, 58.9%.
For the molecule `Nc1ncc(-c2cnn(C3CCNCC3)c2)cc1-c1nc2ccccc2o1`, the growth is 19.5%.
Still for that read-out and setting: the result for `CS(=O)(=O)c1nccc(-c2c(-c3cccc(OCCc4ccccc4)c3)nc3sccn23)n1` reads 108%; that for `NC1=NC(c2ccc(Cl)cc2)C2=C(N1)/C(=C/c1ccc(Cl)cc1)CCC2` (stereo unspecified), 90.4%.
Still for that read-out and setting: the result for `COc1cc2cc(Oc3ccc(NC(=O)c4cccc(C(F)(F)F)c4)cc3)c(C)nc2cc1OC` reads 45.4%; that for `COc1cc2cc(Oc3ccc(NC(=O)c4ccccc4)cc3)c(C)nc2cc1OC`, 118%.
The same measure, in the same setting: the result for `COc1ccc(Nc2cnc3cc(NS(=O)(=O)c4ccc(C)cc4)ccc3n2)cc1` reads 97%; that for `CCOC(=O)c1cc(C(=O)c2cc(OC)c(OC)c(OC)c2)n2ncc3ccccc3c12`, 94.5%.

Another test relates to COLO 205 colon. The description is as above. The note with it: 10 µM.
As to `O=C1CC(=O)N(C(=O)c2nn(-c3ccc(Cl)cc3)cc2O)N1`, the growth was -13.4% (active).
Take `COc1ccc2c(c1)C(=O)/C(=C/c1ncc([N+](=O)[O-])n1C)O2`: the growth was -47.5% (active).
On the same count and under the same terms, under `S=C1N(c2ccccc2)CN(C2CCCCC2)CN1c1ccccc1` stands 112%; under `COc1cc2cc(Oc3ccc(NC(=O)c4ccc(Cl)c(C(F)(F)F)c4)cc3)c(C)nc2cc1OC`, 33.1%; under `O=C(N/N=C/c1c(Cl)cccc1Cl)c1ccccc1Nc1cccc(C(F)(F)F)c1`, 126%.
On the same count and under the same terms, under `O=C1/C(=C/c2ccc([N+](=O)[O-])s2)Oc2cc(Cl)ccc21` stands -28.3% (active).
On the same count and under the same terms, the result for `N#Cc1cnn(C(=O)c2nn(-c3ccc(Cl)cc3)cc2O)c1N` reads -23.4% (active); that for `O=C(CCC(C(=O)c1ccccc1)c1ccccc1)c1ccccc1` (stereo unspecified), 79.7%; that for `Cc1ccc(C2NC(=S)N3C(c4ccc(C)cc4)NC(=S)N23)cc1` (stereo unspecified), 44%.
For the molecule `COc1cc(-c2ccc(N=Nc3ccc4c(S(=O)(=O)O)ccc(N)c4c3O)c(OC)c2)ccc1N=Nc1ccc2c(S(=O)(=O)O)ccc(N)c2c1O`, the growth was 95.7%.
With `c1ccc(/C(=N\Nc2ccc3ccccc3n2)c2ccccn2)cc1`, the growth is 26.5%.
As for `COc1ccc(C2CC(c3cc(OC)c(OC)c(OC)c3)=NN2)cc1` (stereo unspecified), the growth was 55.1%.
On to `CSc1nc2c(c(=O)n1C)CN(Cc1ccccc1)C(=O)CN2`, for which the growth was 113%.
With `COc1ccc(C(=O)c2cc3c(OC)c(OC)c(OC)cc3[nH]2)cc1`, the growth is 37.4%.
For the molecule `COc1cc2c(Nc3ccc(-c4ccc(N)cc4)cc3)ncnc2c(OC)c1OC`, the growth is 19.8%.
On the same count and under the same terms, under `COc1ccc(N(C)c2ncnc3occ(C)c23)cc1` stands -62.4% (active); under `COc1ccc2c(c1)C(=O)/C(=C/c1ccc([N+](=O)[O-])o1)O2`, -81.6% (active); under `COc1ccc(/C=C2\CCCC3C2=Nc2ccccc2NC3c2ccc(OC)cc2)cc1` (stereo unspecified), 116%.
On to `NC1=NC(c2ccccc2)C2=C(N1)/C(=C/c1ccccc1)CCC2` (stereo unspecified), for which the growth was 112%.
Regarding `Cc1c2c(nn1C(=O)c1nn(-c3ccc(Cl)cc3)cc1O)-c1ccccc1CC2`, the growth is -4.51% (active).
Still for that read-out and setting: under `COc1nc2c(c(=O)n1C)CN(c1ccccc1)C(=O)C(C)N2` (stereo unspecified) stands 115%.
Take `COc1cccc2ccc(CC(O)(c3ccccc3)c3ccccc3)nc12`: the growth is 95.4%.
The same measure, in the same setting: under `CC(=O)Nc1ccc(S(=O)(=O)N/N=C(\C)c2ccc(C)cc2C)cc1` stands 103%.
Regarding `CC(=O)C1N=NCC1c1ccccc1` (stereo unspecified), the growth is 114%.
For `CS(=O)(=O)c1nccc(-c2c(-c3cccc(OCc4ccc(F)cc4)c3)nc3sccn23)n1`, the growth was 91.2%.
Same read-out and setting: the result for `Cc1ccc(NC(=S)NNC(=S)Nc2ccc(C)cc2)cc1` reads 84.3%; that for `Nc1ncc(-c2cnn(C3CCNCC3)c2)cc1-c1nc2ccccc2o1`, -73.7% (active).
On to `CS(=O)(=O)c1nccc(-c2c(-c3cccc(OCCc4ccccc4)c3)nc3sccn23)n1`, for which the growth was 103%.
Still for that read-out and setting: under `NC1=NC(c2ccc(Cl)cc2)C2=C(N1)/C(=C/c1ccc(Cl)cc1)CCC2` (stereo unspecified) stands 92%.
Consider `COc1cc2cc(Oc3ccc(NC(=O)c4cccc(C(F)(F)F)c4)cc3)c(C)nc2cc1OC`, for which the growth is 27.2%.
Turning to `COc1cc2cc(Oc3ccc(NC(=O)c4ccccc4)cc3)c(C)nc2cc1OC`, the growth was 109%.
The same measure, in the same setting: the result for `COc1ccc(Nc2cnc3cc(NS(=O)(=O)c4ccc(C)cc4)ccc3n2)cc1` reads 96.4%; that for `CCOC(=O)c1cc(C(=O)c2cc(OC)c(OC)c(OC)c2)n2ncc3ccccc3c12`, 60.4%.
